# Source: PubChem BioAssay
# Calls of active or inactive are those of the source.
# Tests used:
# [1] = compounds binding Alexa647 anti-His antibody – biochemical, small-molecule microarray, 635 nm fluorescence, artefact control for SMM control protein annotation, primary screen (AID 1128); conditions: higher = more signal;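 also: score merges feature fluorescence with signal-to-noise for each printed compound spot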
# [2] = tested on: Human papillomavirus type 1a E7 protein (residues 1-88); assay: HPV1a E7 small-molecule binders, primary screen, biochemical, small-molecule microarray, residues 1-88, 635 nm (AID 1129); conditions: small-molecule microarray binding, fluorescence 635 nm; higher = more signal
# [3] = target: Focal adhesion kinase 1 (Homo sapiens) (UniProt Q05397); assay: PTK2 protein binding on printed compound slides – biochemical, small-molecule microarray, 635/667 nm fluorescence, BSA, DTT, primary screen (AID 1130); conditions: 635 nm fluorescence, higher = more signal;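 also: composite of spot emission at 667 nm and signal to noise over triplicate slides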
# [4] = tested on: Fibrinogen (Alexa647-labelled); assay: Alexa647-fibrinogen binding to printed small molecules – biochemical, small-molecule microarray, 635/667 nm fluorescence, artefact control for SMM control-protein annotation, profiling panel (AID 1131); conditions: fibrinogen-A647 binding fluorescence, higher = more signal;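 also: z-score merges 667 nm fluorescence with per-spot signal-to-noise over triplicate slides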
# [5] = target: Follistatin (Homo sapiens) (UniProt P19883); assay: FST protein binding to printed compounds – biochemical, small-molecule microarray, 635/667 nm fluorescence, primary screen (AID 1132); conditions: 635 nm fluorescence, higher = more signal
# [6] = target: Fibroblast growth factor 2 (Homo sapiens) (UniProt P09038); assay: basic fibroblast growth factor binding to printed compounds – biochemical, small-molecule microarray, 635/667 nm fluorescence, primary screen (AID 1133); conditions: FGF2, fluorescence 635/667, higher = more signal
# [7] = JC-1 mitochondrial potential readout, lung cancer cells – cell-based, A549, JC-1 fluorescence, basal, 24 h, 100 nL, profiling panel (AID 1138); conditions: higher = more signal;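 also: A549 lung adenocarcinoma cells under basal conditions with no added stimulus; test concentration not given here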
# Lefty1 = Lefty1 protein binding to printed compounds – biochemical, small-molecule microarray, 635/667 nm fluorescence, primary screen (AID 1139); conditions: fluorescence 635/667, higher = more signal
# [8] = tested on: wheat germ agglutinin (Triticum aestivum), Alexa647-labelled; assay: Alexa647-WGA lectin binding to printed small molecules – biochemical, small-molecule microarray, 635/667 nm fluorescence, artefact control for SMM control-protein annotation, profiling panel (AID 1140); conditions: WGA-A647 binding, 635 nm fluorescence, higher = more signal;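 also: score merges 667 nm feature emission with signal to noise over triplicate slides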
# [9] = target: Luciferin 4-monooxygenase (Photinus pyralis) (UniProt P08659); assay: inhibition of purified Photinus pyralis luciferase – biochemical, luminescence, purified enzyme, 2006 set, primary screen (AID 1141); conditions: purified firefly luciferase, SteadyGlo luminescence, 30 min; higher = more signal, called active from +8 up or from −8 down;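 also: cell-free assay with purified firefly luciferase at 100 ng per well in PBS; test concentration not given here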
# Luciferin 4-monooxygenase (Photinus pyralis), sequence (P08659 whole entry, looked up): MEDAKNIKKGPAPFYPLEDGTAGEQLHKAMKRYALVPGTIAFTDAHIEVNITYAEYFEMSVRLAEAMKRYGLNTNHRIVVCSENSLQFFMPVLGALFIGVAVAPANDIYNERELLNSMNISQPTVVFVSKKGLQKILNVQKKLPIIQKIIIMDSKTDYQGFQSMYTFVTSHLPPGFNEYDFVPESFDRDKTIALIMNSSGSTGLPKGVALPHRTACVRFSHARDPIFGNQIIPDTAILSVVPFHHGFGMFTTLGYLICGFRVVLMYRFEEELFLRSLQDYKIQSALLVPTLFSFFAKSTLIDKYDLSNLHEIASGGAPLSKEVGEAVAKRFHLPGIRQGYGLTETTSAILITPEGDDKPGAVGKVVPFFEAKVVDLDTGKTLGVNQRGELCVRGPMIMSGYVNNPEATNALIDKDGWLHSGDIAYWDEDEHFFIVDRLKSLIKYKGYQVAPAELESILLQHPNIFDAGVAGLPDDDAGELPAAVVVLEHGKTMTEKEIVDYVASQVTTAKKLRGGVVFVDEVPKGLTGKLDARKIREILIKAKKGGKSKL
# Fibroblast growth factor 2 (Homo sapiens), sequence (P09038 whole entry, looked up): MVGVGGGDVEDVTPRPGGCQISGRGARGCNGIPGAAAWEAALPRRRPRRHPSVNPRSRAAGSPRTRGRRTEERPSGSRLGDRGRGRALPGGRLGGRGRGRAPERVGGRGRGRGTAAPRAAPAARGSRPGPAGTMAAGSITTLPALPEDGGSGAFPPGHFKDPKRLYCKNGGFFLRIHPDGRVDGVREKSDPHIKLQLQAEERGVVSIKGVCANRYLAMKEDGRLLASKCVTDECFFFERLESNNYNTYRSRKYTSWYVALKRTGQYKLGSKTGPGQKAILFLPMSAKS
# Follistatin (Homo sapiens), sequence (P19883 whole entry, looked up): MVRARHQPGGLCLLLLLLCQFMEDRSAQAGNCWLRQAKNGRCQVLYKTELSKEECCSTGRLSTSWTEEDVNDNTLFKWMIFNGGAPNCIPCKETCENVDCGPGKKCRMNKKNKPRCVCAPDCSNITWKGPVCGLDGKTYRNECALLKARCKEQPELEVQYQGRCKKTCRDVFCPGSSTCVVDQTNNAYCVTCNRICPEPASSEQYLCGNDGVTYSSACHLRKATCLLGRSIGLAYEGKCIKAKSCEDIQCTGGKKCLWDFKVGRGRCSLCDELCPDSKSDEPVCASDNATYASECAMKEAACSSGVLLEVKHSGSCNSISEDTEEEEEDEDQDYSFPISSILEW
# Focal adhesion kinase 1 (Homo sapiens), sequence (Q05397 whole entry, looked up): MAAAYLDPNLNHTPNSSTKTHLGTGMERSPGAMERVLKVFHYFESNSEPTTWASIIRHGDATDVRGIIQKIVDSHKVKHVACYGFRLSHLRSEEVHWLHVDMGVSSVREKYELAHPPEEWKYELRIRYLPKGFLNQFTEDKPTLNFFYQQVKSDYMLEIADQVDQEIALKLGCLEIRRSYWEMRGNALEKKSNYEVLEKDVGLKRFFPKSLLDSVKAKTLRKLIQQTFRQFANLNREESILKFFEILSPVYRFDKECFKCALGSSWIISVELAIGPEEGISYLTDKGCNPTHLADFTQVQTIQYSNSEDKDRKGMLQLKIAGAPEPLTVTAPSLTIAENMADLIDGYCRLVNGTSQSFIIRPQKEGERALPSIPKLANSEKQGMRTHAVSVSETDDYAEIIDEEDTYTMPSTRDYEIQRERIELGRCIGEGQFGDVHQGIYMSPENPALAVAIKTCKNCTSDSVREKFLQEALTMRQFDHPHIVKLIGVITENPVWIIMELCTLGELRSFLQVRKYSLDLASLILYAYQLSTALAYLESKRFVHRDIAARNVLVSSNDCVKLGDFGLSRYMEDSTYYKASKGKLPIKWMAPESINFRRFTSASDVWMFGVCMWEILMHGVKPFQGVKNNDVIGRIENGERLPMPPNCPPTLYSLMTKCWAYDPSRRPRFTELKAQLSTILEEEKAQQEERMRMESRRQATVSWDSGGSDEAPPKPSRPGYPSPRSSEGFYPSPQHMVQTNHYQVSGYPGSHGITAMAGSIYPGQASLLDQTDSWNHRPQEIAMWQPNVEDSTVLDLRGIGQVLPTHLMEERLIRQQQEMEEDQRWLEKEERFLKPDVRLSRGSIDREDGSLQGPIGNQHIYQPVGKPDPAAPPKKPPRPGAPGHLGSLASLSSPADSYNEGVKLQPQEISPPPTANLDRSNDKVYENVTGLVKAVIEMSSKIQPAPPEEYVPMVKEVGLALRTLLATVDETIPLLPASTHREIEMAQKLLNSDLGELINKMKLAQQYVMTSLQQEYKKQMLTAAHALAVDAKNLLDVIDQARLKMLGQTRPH
Structure (SMILES),composite z-score [1],composite z-score [2],composite z-score [3],composite z-score [4],composite z-score [5],composite z-score [6],z-score [7],composite z-score (Lefty1),composite z-score [8],z-score [9]
COCCOC(=O)N1C(=O)[C@@]2(c3cc(C#CC4(O)CCCCCC4)ccc31)[C@H](C(=O)NC[C@H](O)c1ccccc1)[C@H]1C(=O)O[C@H](c3ccccc3)[C@H](c3ccccc3)N1[C@@H]2c1ccc(OCCO)cc1,0.726,1.21,0.444,0.95,0.822,0.94,-1.49,0.473,0.357,0.531 (inactive)
COCCOC(=O)N1C(=O)[C@@]2(c3ccccc31)[C@H](c1ccc(OCCO)cc1)N1[C@H](c3ccccc3)[C@H](c3ccccc3)OC(=O)[C@H]1[C@@H]2C(=O)NC[C@H](O)c1ccccc1,1.95,1.23,0.327,0.937,1.32,1.03,0.414,0.714,1.05,-0.652 (inactive)
C[N+](C)(C)CCCC[C@@H]1NC(=O)[C@@H]2C[C@H](C(=O)O)[C@H](c3cccc(OCCO)c3)N2C1=O,0.0065,-0.586,-0.466,-1.46,1.45,1.5,1.08,0.135,0.218,-1.99 (inactive)
CN1C(=O)C2C=CC(C(O)c3ccc(F)cc3)N(N3CCCCC3)C2C1=O (stereo not given),2.59,0.978,1.34,0.167,0.0756,-0.627,-0.0964,-1.21,1.38,0.0216 (inactive)
CCOC(=O)C[C@H]1[C@H](OC(=O)c2cc3ccccc3oc2=O)[C@@H](NC(=O)c2ccc3ccccc3n2)c2cc(OCCCO)ccc2N1C(=O)c1ccc2ccccc2n1,0.81,0.784,0.114,0.541,0.99,0.818,1.1,1.44,0.131,-0.204 (inactive)
C=CCC(OC(C)=O)[C@@H]1[C@@H](N(Cc2ccc(-c3ccccc3)cc2)C(=O)c2cccc3ccccc23)c2cc(OCCCO)ccc2N1C(=O)c1ccc2ccccc2n1 (stereo not given in full),0.952,0.138,0.16,-0.0282,0.374,0.268,1.14,0.565,0.139,-0.658 (inactive)
CC(C)=CCCC(C)=CC(O)C1C=CC2C(=O)N(c3ccccc3)C(=O)C2N1Nc1ccc([N+](=O)[O-])cc1 (stereo not given),0.987,1.22,0.954,1.02,1.03,-0.151,-0.78,0.253,0.969,0.453 (inactive)
COC(=O)[C@]1(Cc2ccccc2CN=[N+]=[N-])N=C(c2ccc(OCCCO)cc2)O[C@@H]1c1ccccc1CN=[N+]=[N-],1.12,1.15,0.392,0.518,1.17,0.838,1.02,-0.222,0.609,-1.41 (inactive)
COc1ccc(C(=O)Nc2ccc(CN3C(=O)[C@]4(O[C@H](CCn5cc([C@H](O)c6ccccc6)nn5)[C@@H]([Si](C)(C)c5ccc(OC)cc5)[C@@H]4C)c4ccccc43)cc2)cc1,-0.271,-0.303,-0.288,0.107,0.971,-0.224,0.496,0.444,0.849,-0.363 (inactive)
CO[C@H]1O[C@H](CO)[C@@H](OC(=O)Nc2cccc(F)c2)[C@H](OC(=O)Nc2ccc3c(c2)OCO3)[C@H]1OC(=O)Nc1ccc2c(c1)OCO2,1.62,1.26,0.807,0.884,1.32,0.819,-0.358,0.9,1.15,-5.24 (inactive)
C[C@]12C(=O)N(CCCO)[C@@H]3C(=O)N(c4ccc(Cl)cc4)CC=CC31O[C@@H]1/C=C\CCCOC(=O)C12 (stereo not given in full),2.25,-0.549,0.438,-2.51,-0.804,-1.72,0.202,-0.68,1.13,-0.299 (inactive)
CCOC(=O)C[C@H]1[C@H](OC(=O)Cc2ccc3c(c2)OCO3)[C@@H](NC(=O)c2ccccc2)c2cc(OCCCO)ccc2N1C(=O)c1ccccc1,-0.226,0.669,-0.061,0.731,0.392,0.383,0.673,0.557,1.25,-0.207 (inactive)
O=C(C=C(CC(O)c1cccc(Cl)c1)OCCF)OCCF (stereo not given),-0.144,-1.59,-0.401,-1.35,-0.885,-0.576,0.0691,-0.94,-0.442,0.364 (inactive)
C=CCNC(=O)[C@@H]1[C@H]2C(=O)O[C@H](c3ccccc3)[C@H](c3ccccc3)N2[C@H](c2ccc(O)cc2)[C@@]12C(=O)Nc1ccc(C#CCCO)cc12,0.111,-0.756,1.33,-1.22,-0.773,-0.53,-0.0797,-0.836,1.24,1.05 (inactive)
C=C(CCCC)/C(=C/C[C@H](OC(=O)c1ccncc1)c1ccc(CO)o1)c1cc(C(=O)OC)ccc1OC,0.872,1.19,-0.0174,0.826,0.899,1.08,-0.648,1.28,1.04,-1.19 (inactive)
CN(C)CCCNC(=O)[C@@]1(Cc2ccccc2I)c2ccccc2C(=O)N(Cc2ccccc2Cl)[C@H]1c1ccc(CO)cc1,-0.528,1.08,0.224,0.788,-0.292,-0.717,-1.18,-0.615,0.73,0.122 (inactive)
